Data on 40 compounds can be found in PubChem BioAssay (NCATS).

Each structure is given as a SMILES string. Records with an inconclusive call do not appear. Where a call stands in place of a potency, no number is given. Active and inactive are the calls of the source. Calls follow the shape of the dose curve; as a rule, active = well fitted inhibition curve with a large enough effect; inconclusive = small, poorly fitted or top-dose-only effect; inactive = no such curve, though single readings can be large or run the other way.

The assay deals with Retinal dehydrogenase 2 (Homo sapiens) (UniProt O94788). Put plainly: qHTS for Inhibitors of the Aldehyde Dehydrogenase Family (ALDH1A2) Confirmation screens (AID 2061314). Also: nearly all actives have a fitted effect of over 65% in size. The settings on record: ALDH1A2 enzyme inhibition qHTS confirmation; series mostly up to 45.9 µM. In general terms: Quantitative high-throughput screening tests each substance at several concentrations.
In the case of `COc1ccccc1C(=O)Nc1cc(-c2cccc(Br)c2)nn1-c1ccccc1`, the Potency entry was “inactive”.
As for `CNC(=O)c1cc(C)nc2onc(C3CCCN3C(=O)c3ccccc3)c12` (stereo not given), the Potency result is “inactive”.
`COc1cccc(-c2ccc(C(=O)N3CCC(N[S+](=O)([O-])CCC(F)(F)F)CC3)cc2)c1`: the Potency result was “inactive”.
Consider `Cn1nc(C(=O)N2CCOCCNC(=O)CC2)c2ccccc21`, for which the Potency result is “inactive”.
On to `CCOc1ccc(C(=O)N(Cc2ccc(C(C)C)cc2)Cc2ccco2)cc1`, for which the Potency result is “inactive”.
In the case of `CC(=O)c1ccc(NC(=O)CCc2c(C)nn(-c3ccc4nnc(C)n4n3)c2C)cc1` it was “inactive”; in that of `CCCc1cnc2c(c1SCC(=O)N(C)c1ccccc1)c(=O)n(C)c(=O)n2C`, “inactive”.
In the case of `CCc1noc(-c2nc(Cc3cccc(F)c3)no2)n1` it was “inactive”.
Regarding `CN(Cc1ccccc1C(F)(F)F)C(=O)c1ccc(Cl)nc1`, the Potency entry was “inactive”.
Turning to `COc1ccc(S(=O)(=O)N2CCC(N(C(=O)C3CC3)C3CCOCC3)CC2)cc1`, the Potency result was “inactive”.
Turning to `O=C(CC1N=C2c3ccccc3N=C(SCc3cccc(F)c3)N2C1=O)NCc1cccs1` (stereo not given), the Potency result is “inactive”.
Consider `CCc1c(-c2ccccc2)nc2ccccc2c1C(=O)NC(C)c1ccccc1` (stereo not given), for which the Potency entry is “inactive”.
For `COc1ccc(OC)c(NC(=O)CSc2nnc3ccc4ccccc4n23)c1`, the Potency result is “inactive”.
Consider `O=c1c2cn[nH]c2nc(SCc2cccc(Br)c2)n1-c1ccc(Cl)cc1`, for which the Potency result was “inactive”.
With `COc1cc(OC)cc(C(=O)NCCc2csc3nc(-c4ccccc4F)nn23)c1` the entry was “inactive”; with `COCCn1cnnc1CN(C)C(=O)c1ccc2nc(C)cn2c1`, “inactive”.
Turning to `COCC1CN(Cc2ccc(C(F)(F)F)cc2)CC12CCNCC2` (stereo not given), the Potency result was “inactive”.
On to `Cc1ccc(S(=O)(=O)N2CCC(C(=O)Nc3ccc(Oc4ccccc4)cc3)CC2)cc1`, for which the Potency result was “inactive”.
Regarding `Cc1nc2c(c(C)c1CCC(=O)Nc1ccc(F)cc1)c(=O)n(C)c(=O)n2C`, the Potency entry is “inactive”.
Take `COc1ccc(OC)c(S(=O)(=O)Nc2ccc3[nH]c(=O)[nH]c3c2)c1`: the Potency entry was “inactive”.
In the case of `Cc1cccc(C(=O)N2CCCC(N3CCN(c4cccc(C(F)(F)F)c4)CC3)C2)c1` (stereo not given) it was “inactive”.
With `COc1ccc(-c2cc(C(=O)NCCc3ccc(OC)c(OC)c3)c3ccccc3n2)cc1` the entry was “inactive”; with `COc1ccc(S(=O)(=O)NCc2nc3nc(C)cc(C)n3n2)cc1OC`, “inactive”.
Take `Cc1ccc(-n2c(-c3cccc(C)c3)nc3c(cnn3-c3ccccc3)c2=O)cc1`: the Potency result is “inactive”.
Consider `Cn1c(=O)n([C@H]2CCCN(C(=O)c3cccnc3)C2)c2ncccc21`, for which the Potency result was “inactive”.
With `CCC(=O)N(C1CCOCC1)C1CCN(S(=O)(=O)c2ccc(C(F)(F)F)cc2)CC1` the entry was “inactive”.
Turning to `COC(=O)CSc1ccc2nnc(CCNS(=O)(=O)c3ccccc3)n2n1`, the Potency result was “inactive”.
Turning to `COc1ccc(NS(=O)(=O)c2ccc3[nH]c(=O)ccc3c2)cc1OC`, the Potency result was “inactive”.
With `O=C(NCCOc1ccccc1)[C@@H]1C[C@@H](c2ccc(F)cc2)N([S+](=O)([O-])c2ccccc2)C1` the entry was “inactive”.
Take `COc1cc(-c2noc(-c3ccc(NC4CCCCC4)c([N+](=O)[O-])c3)n2)cc(OC)c1OC`: the Potency result was “inactive”.
Regarding `O=C(NCC(=O)N1CCOCC1)c1cccc(-c2ccc(C(F)(F)F)cc2)c1`, the Potency entry is “inactive”.
As for `COCCNC(=O)CNC(=O)c1ccc(-c2cccc(C(F)(F)F)c2)cc1`, the Potency result is “inactive”.
As for `COc1ccc(C(CNC(=O)c2cccc([N+](=O)[O-])c2)N2CCOCC2)cc1` (stereo not given), the Potency entry was “inactive”.
Consider `CCc1nn(-c2ccccc2)c(Oc2cccc(C)c2)c1CCC(=O)N1CCOCC1`, for which the Potency result was “inactive”.
In the case of `Cc1ccccc1NC(=O)CSc1nc2ccccc2c2nc(CCn3cncc3C)nn12` it was “inactive”.
In the case of `COC(=O)c1cc(C)nc2c1c(=O)nc(SCc1ccccc1C)n2C1CC1` it was “inactive”.
In the case of `CCOc1ccc(CNC(=O)C2CCCCN2S(=O)(=O)c2ccc(F)cc2)cc1OC` (stereo not given) it was “inactive”; in that of `O=S(=O)(NCCn1cc(-c2cncnc2)nn1)c1ccc(Cl)cc1`, “inactive”; in that of `Cn1cc(S(=O)(=O)N2CCCCC2)cc1C(=O)Nc1ccc(OC(F)(F)F)cc1`, “inactive”.
Take `Cc1cccc(NC(=O)CSc2nc3ccccc3nc2N2CCOCC2)c1C`: the Potency entry was “inactive”.
